Screening data deposited in PubChem BioAssay by National Center for Advancing Translational Sciences (NCATS).
TDP1 cell CPT – DT40-hTDP1 cell growth loss with CPT. chicken DT40 Tdp1-/-;hTDP1 cells + 20 nM CPT, ATP luminescence, 48 h. Potency, µM (top dose mostly 46.2 µM), for the others: at the highest dose activity change, negative = growth inhibition, most hits filed as inhibitors. actives 12% (n = 420,000). AID 686979; also: nearly all actives have a fitted effect of over 55% in size
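Cell growth measured by CellTiter-Glo luminescence after a minimum 48 h, 37 C compound exposure with 20 nM CPT in Tdp1-knockout DT40 cells stably expressing hTDP1, seeded 400/well; qHTS titration format.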
TDP1 block – blocks human tyrosyl-DNA phosphodiesterase 1; Potency, µM (highest dose often 130 µM), for the others: at the top dose activity change, negative = inhibition, actives largely listed as inhibitors; AID 485290; actives 0.28% (n = 350,000); recombinant TDP1, AlphaScreen DNA substrate cleavage; Q9NUW8; also: nearly all actives have a fitted effect of over 40% in size
Target sequence (Q9NUW8 whole entry, looked up): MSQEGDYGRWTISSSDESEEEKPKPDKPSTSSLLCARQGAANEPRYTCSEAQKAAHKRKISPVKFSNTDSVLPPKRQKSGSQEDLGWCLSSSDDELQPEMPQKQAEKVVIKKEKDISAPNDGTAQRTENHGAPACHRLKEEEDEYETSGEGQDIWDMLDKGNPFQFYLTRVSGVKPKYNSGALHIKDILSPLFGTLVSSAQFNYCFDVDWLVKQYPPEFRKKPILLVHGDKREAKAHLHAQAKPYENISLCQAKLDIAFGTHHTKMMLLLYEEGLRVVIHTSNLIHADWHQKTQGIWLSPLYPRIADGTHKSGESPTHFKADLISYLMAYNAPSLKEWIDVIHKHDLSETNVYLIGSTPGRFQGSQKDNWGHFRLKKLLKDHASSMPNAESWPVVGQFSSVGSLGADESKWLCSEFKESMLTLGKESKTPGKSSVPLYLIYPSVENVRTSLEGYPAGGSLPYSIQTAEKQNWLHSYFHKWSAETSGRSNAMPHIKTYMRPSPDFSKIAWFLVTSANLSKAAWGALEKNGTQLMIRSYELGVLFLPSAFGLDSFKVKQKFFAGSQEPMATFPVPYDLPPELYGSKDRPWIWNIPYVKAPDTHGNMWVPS
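AlphaScreen read-out: signal falls as enzyme removes the 3' tyrosine-FITC from a 5'-biotinylated DNA oligo (15 nM, 5 min, RT). Enzyme was E. coli-made recombinant Tdp1 at 1 nM, exposed to compound for 15 min beforehand; beads 10 ug/ml, 10 min.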
PLK1 PBD block – inhibitors of human PLK1 polo-box domain binding. P53350. Plk1 PBD binding of FITC phosphopeptide, fluorescence polarization. Potency, µM, for the others: max response, negative = inhibition, actives largely listed as inhibitors. actives 2.8% (n = 360,000). AID 720504; also: series mostly up to about 57 µM; nearly all actives have a fitted effect of over 65% in size
VDR inhibitor – inhibitors of human vitamin D receptor. P11473. VDR-SRC2-3 peptide fluorescence polarization, 2 h. Potency, µM, for the others: max response, negative = inhibition, hits mostly inhibitors. actives 0.93% (n = 400,000). AID 504847
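FP read-out; VDR + SRC2-3 coactivator peptide; 23 nl compound by pintool; 2 h RT incubation; reagents held at 4 deg C, protected from light.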
TDP1 cell noCPT – qHTS for Inhibitors of human tyrosyl-DNA phosphodiesterase 1 (TDP1): qHTS in cells in absence of CPT; actives 15% (n = 420,000); DT40 Tdp1-/- hTDP1 cells, no CPT, ATP luminescence, 48 h; Potency, µM (doses to about 46.2 µM), for inactives: at the top dose activity change, negative = growth inhibition, hits mostly inhibitors; AID 686978, 2013; also: nearly all actives have a fitted effect of over 55% in size
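Growth of hTDP1-complemented DT40 Tdp1-knockout cells is measured by ATP luminescence after at least 48 hr compound exposure at 37 °C, with DMSO substituting for the 20 nM CPT used in the parallel screen.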
GCN5L2 inh – GCN5L2 (KAT2A) acetyltransferase inhibition; Q92830; GCN5L2 HAT assay, ThioGlo1 CoA-SH fluorescence; Potency, µM (highest dose often 58.9 µM), inactives show at the highest dose activity change, negative = inhibition, hits mostly inhibitors; actives 0.21% (n = 390,000)
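Fluorescence readout, Ex340nm/Em540nm: ThioGlo1 (50uM final) reacts with free CoA thiol released as 20nM GCN5L2 acetylates H3(1-25) peptide (75uM) using acetyl-CoA (70uM). Compound and enzyme sat 15 min beforehand; 20 min room-temperature reaction.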
Numbers without * were called inactive. In the library only some 18% were active in any assay of this set; here they are far more common. Calls follow the shape of the dose curve; as a rule, active = well fitted curve in the direction sought with a large enough effect; inconclusive = small, poorly fitted or top-dose-only effect, or another doubt; inactive = no such curve, though single readings can be large; an effect the other way counts as inactive or inconclusive. % is scaled to controls: 0 for no effect and ±100 for the full control effect; potency is read from the fitted curve at half-maximal effect.

`CCOc1ccc2[nH]c3c(NCCC(C)C)ncnc3c2c1` gave TDP1 cell CPT 26µM*, PLK1 PBD block 3%, VDR inhibitor -24%, TDP1 cell noCPT 18µM* and GCN5L2 inh inconclusive.
`CCc1ccc(CN(C)C(=O)CCc2nnc(COc3ccccc3)o2)cc1` gave TDP1 cell CPT inconclusive, TDP1 block 0%, PLK1 PBD block -8%, VDR inhibitor 3%, TDP1 cell noCPT inconclusive and GCN5L2 inh 0%.
`COc1cc(/C=N/Nc2nc3ccccc3s2)ccc1OC(=O)c1ccccc1F` gave TDP1 cell CPT 6.5µM*, TDP1 block -5%, PLK1 PBD block -2%, VDR inhibitor 1%, TDP1 cell noCPT 4.6µM* and GCN5L2 inh -13%.
Screening CCN(CC)C(=O)c1sc(N)c(C#N)c1C returned TDP1 cell CPT -12%, TDP1 block 2%, PLK1 PBD block 24µM*, VDR inhibitor 11%, TDP1 cell noCPT -7% and GCN5L2 inh -2%.
Screening CN1CCN(C(=O)C2=C[C@H](c3coc4ccccc4c3=O)C[C@H](OCc3ccc(CO)cc3)O2)CC1 returned TDP1 cell CPT -12%, TDP1 block 6%, PLK1 PBD block -7%, VDR inhibitor -8%, TDP1 cell noCPT -15% and GCN5L2 inh -1%.
Screening C#CCOC(=O)CN1C(=O)c2cccc3cccc(c23)C1=O returned TDP1 cell CPT -4%, PLK1 PBD block -8%, VDR inhibitor -7%, TDP1 cell noCPT 0% and GCN5L2 inh -1%.
COc1ccc(NC(=O)c2sc3nc(C)nc(N4CCN(c5ccccn5)CC4)c3c2C)cc1Cl was read as TDP1 cell CPT inconclusive, PLK1 PBD block 2%, VDR inhibitor 26%, TDP1 cell noCPT 21µM* and GCN5L2 inh -6%.
`COc1cccc(Cn2c(=O)cnc3cnc(Oc4ccccc4)nc32)c1` gave TDP1 cell CPT -5%, VDR inhibitor -12%, TDP1 cell noCPT -12% and GCN5L2 inh -8%.
`CNC(=O)c1cc(NC(=O)CCn2nc(-c3ccc(C)cc3)c3ccccc3c2=O)ccc1OC` gave TDP1 cell CPT inconclusive, TDP1 block 3%, PLK1 PBD block 0%, VDR inhibitor -9%, TDP1 cell noCPT inconclusive and GCN5L2 inh 0%.
CC(C)Oc1ccc(F)cc1-c1cc(C(=O)NCc2ccc(F)cc2)[nH]n1 was read as TDP1 cell CPT 26µM*, PLK1 PBD block 1% and TDP1 cell noCPT inconclusive.
For O=C(c1cccc(C(F)(F)F)c1)C1CCCN(Cc2cccc(OCCO)c2)C1 (stereo unspecified) the results were TDP1 cell CPT inconclusive, PLK1 PBD block 2%, VDR inhibitor 4%, TDP1 cell noCPT 10µM* and GCN5L2 inh -24%.
COc1ccc(NC(=O)C2c3ccccc3OCC(=O)N2CCc2ccccc2)cc1 (stereo unspecified) was read as TDP1 cell CPT -11%, PLK1 PBD block -2% and TDP1 cell noCPT -21%.
O=C(O)c1ccc(N/N=C/c2ccc(-c3ccccc3Cl)o2)cc1 was read as TDP1 cell CPT 2%, TDP1 block 1%, PLK1 PBD block inconclusive, VDR inhibitor -6%, TDP1 cell noCPT -7% and GCN5L2 inh -5%.
For CN1/C(=C\C(=O)c2cncc(Br)c2)C(C)(C)c2ccccc21 the results were TDP1 cell CPT 3.7µM*, TDP1 block -8%, PLK1 PBD block -4%, VDR inhibitor 6%, TDP1 cell noCPT 2.6µM* and GCN5L2 inh -5%.
